In PubChem BioAssay (NCI):
About 83,000 compounds went through this panel and 20% of them were active in at least one assay; those are over-represented in the sample as a whole.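 Interpretation: 100, growth as untreated; towards 0, rising growth inhibition; 0, no net growth; 0 to -100, cell death. Compounds scoring below 10 were considered active.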 The source made the active and inactive calls.

Key:
Test in all cases: NCI-60 one-dose screen, 48 h (100 = growth as untreated, 0 = no growth, -100 = all killed)
K-562 leukemia = conditions: 10 µM unless noted
MALME-3M melanoma = conditions: 10 µM unless noted
MDA-MB-231 breast = conditions: 10 µM unless noted
RXF 393 renal = conditions: 10 µM unless noted
SF-268 CNS = conditions: 10 µM unless noted
SF-295 CNS = conditions: 10 µM unless noted
SF-539 CNS = conditions: 10 µM unless noted
UACC-257 melanoma = conditions: 10 µM unless noted
HCT-15 colon = conditions: 10 µM unless noted
HT29 colon = conditions: 10 µM unless noted
SNB-75 CNS = conditions: 10 µM unless noted
U251 CNS = conditions: 10 µM unless noted
PC-3 prostate = conditions: 10 µM unless noted
SK-MEL-5 melanoma = conditions: 10 µM unless noted
UACC-62 melanoma = conditions: 10 µM unless noted
LOX IMVI melanoma = conditions: 10 µM unless noted
SK-MEL-28 melanoma = conditions: 10 µM
SK-MEL-2 melanoma = conditions: 10 µM unless noted
SNB-19 CNS = conditions: 10 µM unless noted
M14 melanoma = conditions: 10 µM unless noted

Measured: growth

Clc1ccc(Oc2ccc(Nc3ncnc4onc(-c5ccccc5)c34)cc2)c(Cl)c1
inactive: K-562 leukemia 78.1% | MALME-3M melanoma 105% | MDA-MB-231 breast 99.7% | RXF 393 renal 120% | SF-268 CNS 102% | SF-295 CNS 97% | SF-539 CNS 98.8% | UACC-257 melanoma 99% | HCT-15 colon 89% | HT29 colon 84.2% | SNB-75 CNS 83.5% | U251 CNS 102% | PC-3 prostate 94.2% | SK-MEL-5 melanoma 93.4% | UACC-62 melanoma 81% | LOX IMVI melanoma 98.4% | SK-MEL-28 melanoma 102% | SK-MEL-2 melanoma 104%

O=C(Nc1ncc(Cc2cccc(C(F)(F)F)c2)s1)C1COc2ccccc2O1 (stereo not drawn)
inactive: K-562 leukemia 63.3% | MALME-3M melanoma 71.8% | MDA-MB-231 breast 95.1% | RXF 393 renal 79% | SF-268 CNS 87.6% | SF-295 CNS 86.4% | SF-539 CNS 95.8% | UACC-257 melanoma 88.1% | HCT-15 colon 72% | HT29 colon 84.9% | SNB-75 CNS 83.3% | SNB-19 CNS 89.9% | U251 CNS 83.8% | SK-MEL-5 melanoma 89.8% | UACC-62 melanoma 65.3% | SK-MEL-28 melanoma 87.5% | SK-MEL-2 melanoma 88%

O=C(NC(=S)Nc1cccc(NC(=S)NC(=O)c2ccccc2)c1)c1ccccc1
inactive: K-562 leukemia 68.7% | MALME-3M melanoma 55.3% | MDA-MB-231 breast 56.7% | RXF 393 renal 85.4% | SF-268 CNS 56.1% | SF-539 CNS 70% | UACC-257 melanoma 44.7% | M14 melanoma 73.5% | HCT-15 colon 73.5% | HT29 colon 74.1% | SNB-19 CNS 50.9% | U251 CNS 60.1% | PC-3 prostate 61.3% | SK-MEL-5 melanoma 80% | UACC-62 melanoma 67% | LOX IMVI melanoma 71% | SK-MEL-2 melanoma 66.1%
active: SNB-75 CNS -2.29%

COc1cc(-c2c3c(c(Br)n2Cc2ccccc2)-c2nc(N)sc2CC3)cc(OC)c1OC
inactive: K-562 leukemia 47.7% | MALME-3M melanoma 81% | MDA-MB-231 breast 68.6% | RXF 393 renal 90.5% | SF-268 CNS 88.2% | SF-539 CNS 98.1% | UACC-257 melanoma 93.6% | M14 melanoma 90.3% | HCT-15 colon 85% | HT29 colon 105% | SNB-75 CNS 73.7% | SNB-19 CNS 88.2% | U251 CNS 85.3% | PC-3 prostate 78.6% | SK-MEL-5 melanoma 87.1% | UACC-62 melanoma 68.3% | LOX IMVI melanoma 87.5% | SK-MEL-28 melanoma 87.3% | SK-MEL-2 melanoma 101%

COc1ccc(Nc2nc(N/N=C/c3ccc(O)cc3)nc(Nc3ccc([N+](=O)[O-])cc3)n2)cc1
inactive: K-562 leukemia 103% | MALME-3M melanoma 114% | MDA-MB-231 breast 109% | RXF 393 renal 121% | SF-268 CNS 128% | SF-295 CNS 89.2% | SF-539 CNS 110% | UACC-257 melanoma 99.9% | HT29 colon 105% | SNB-75 CNS 104% | SNB-19 CNS 101% | U251 CNS 104% | PC-3 prostate 108% | SK-MEL-5 melanoma 104% | LOX IMVI melanoma 107% | SK-MEL-28 melanoma 104% | SK-MEL-2 melanoma 103%

O=C(CN1C=NC2C(N3CCOCC3)=NC=NC21)c1cccc2ccccc12 (stereo not drawn)
inactive: K-562 leukemia 107% | MALME-3M melanoma 114% | MDA-MB-231 breast 88.1% | RXF 393 renal 100% | SF-268 CNS 84.7% | SF-295 CNS 102% | SF-539 CNS 98.9% | UACC-257 melanoma 101% | HCT-15 colon 95.8% | HT29 colon 111% | SNB-19 CNS 96.7% | U251 CNS 101% | PC-3 prostate 85.2% | UACC-62 melanoma 85.5% | LOX IMVI melanoma 91.9% | SK-MEL-28 melanoma 109% | SK-MEL-2 melanoma 99%

CCOC(=O)CSc1c(-c2ccccc2)c2cc(Cl)ccc2[nH]c1=O
inactive: K-562 leukemia 84.1% | MALME-3M melanoma 114% | MDA-MB-231 breast 104% | RXF 393 renal 103% | SF-268 CNS 102% | SF-295 CNS 69.6% | SF-539 CNS 107% | UACC-257 melanoma 120% | HCT-15 colon 91.7% | HT29 colon 105% | SNB-75 CNS 94.1% | SNB-19 CNS 108% | PC-3 prostate 91.9% | UACC-62 melanoma 92.6% | LOX IMVI melanoma 84% | SK-MEL-28 melanoma 109% | SK-MEL-2 melanoma 114%

COc1ccc(-c2nsc3c2NC(=O)CC3c2ccc3c(c2)OCCO3)cc1 (stereo not drawn)
active: RXF 393 renal 0.635% | SF-295 CNS 0.403% | SF-539 CNS -17% | HT29 colon -0.622%
inactive: K-562 leukemia 13.3% | MALME-3M melanoma 59.9% | SF-268 CNS 55.4% | UACC-257 melanoma 76.2% | M14 melanoma 19.7% | HCT-15 colon 14.6% | SNB-75 CNS 35.1% | SNB-19 CNS 56.8% | U251 CNS 24.3% | PC-3 prostate 23.6% | SK-MEL-5 melanoma 27% | UACC-62 melanoma 32.2% | LOX IMVI melanoma 44.3% | SK-MEL-28 melanoma 43.1% | SK-MEL-2 melanoma 57.5%

COc1ccc(-n2c(C(O)c3ccccc3)nn(CN3CCOCC3)c2=S)cc1 (stereo not drawn)
inactive: K-562 leukemia 110% | MALME-3M melanoma 104% | MDA-MB-231 breast 97.6% | SF-268 CNS 103% | SF-295 CNS 79.7% | SF-539 CNS 102% | UACC-257 melanoma 105% | M14 melanoma 95.2% | HT29 colon 109% | SNB-75 CNS 87.4% | SNB-19 CNS 92.7% | U251 CNS 95.2% | PC-3 prostate 101% | SK-MEL-5 melanoma 112% | UACC-62 melanoma 95.8% | LOX IMVI melanoma 95.4% | SK-MEL-28 melanoma 89.2% | SK-MEL-2 melanoma 95.2%

CC/C=C\C[C@H](O)C/C=C1/C(=O)C=C[C@@H]1C/C=C\CCCC(=O)OCCS(=O)(=O)c1ccccc1
inactive: MALME-3M melanoma 63.7% | MDA-MB-231 breast 40.2% | SF-268 CNS 42.6% | SF-295 CNS 100% | SF-539 CNS 59.9% | UACC-257 melanoma 66.8% | M14 melanoma 27.5% | HCT-15 colon 62% | HT29 colon 45.1% | SNB-75 CNS 111% | SNB-19 CNS 56.2% | U251 CNS 16.3% | PC-3 prostate 63.4% | UACC-62 melanoma 16.1% | SK-MEL-28 melanoma 73.9% | SK-MEL-2 melanoma 72%
active: K-562 leukemia 7.77% | LOX IMVI melanoma -34.1%

CCCCCCCCCCOC(=O)c1ccccc1C(=O)OCCCC
inactive: K-562 leukemia 99.9% | MALME-3M melanoma 157% | SF-268 CNS 109% | SF-539 CNS 103% | UACC-257 melanoma 111% | M14 melanoma 100% | HCT-15 colon 111% | HT29 colon 105% | SNB-75 CNS 81.9% | U251 CNS 101% | PC-3 prostate 90.4% | LOX IMVI melanoma 102% | SK-MEL-28 melanoma 119% | SK-MEL-2 melanoma 111%

COc1cccc(C(=O)Cn2cc(/C=C(\C#N)S(=O)(=O)c3ccccc3)c3ccccc32)c1
inactive: K-562 leukemia 79.2% | MALME-3M melanoma 108% | MDA-MB-231 breast 102% | SF-268 CNS 93.7% | SF-295 CNS 88.8% | SF-539 CNS 90.5% | UACC-257 melanoma 89.9% | M14 melanoma 86.5% | HCT-15 colon 110% | HT29 colon 111% | SNB-75 CNS 92.6% | SNB-19 CNS 95.4% | U251 CNS 103% | PC-3 prostate 109% | SK-MEL-5 melanoma 92.4% | UACC-62 melanoma 87.5% | LOX IMVI melanoma 94.8% | SK-MEL-28 melanoma 112% | SK-MEL-2 melanoma 85.9%

O=C(NN1C(=O)CSC1c1ccc(Cl)cc1)c1[nH]c2ccc(F)cc2c1-c1ccccc1 (stereo not drawn)
inactive: K-562 leukemia 28.2% | MALME-3M melanoma 85.2% | MDA-MB-231 breast 63.4% | SF-268 CNS 65.1% | SF-539 CNS 78.8% | UACC-257 melanoma 74.4% | M14 melanoma 57.3% | HCT-15 colon 55.7% | SNB-75 CNS 59.2% | SNB-19 CNS 64.2% | U251 CNS 49.6% | PC-3 prostate 42.7% | SK-MEL-5 melanoma 75% | UACC-62 melanoma 48.7% | LOX IMVI melanoma 60.9% | SK-MEL-2 melanoma 49.3%
active: SF-295 CNS 8.34%

COc1ccc(C2Nc3ncnc(N)c3N=C3c4ccccc4C(=O)C32)cc1 (stereo not drawn)
inactive: K-562 leukemia 84.5% | MALME-3M melanoma 101% | MDA-MB-231 breast 97.9% | SF-268 CNS 84% | SF-295 CNS 96.9% | SF-539 CNS 100% | UACC-257 melanoma 102% | M14 melanoma 94.8% | HCT-15 colon 89.4% | HT29 colon 98.2% | SNB-75 CNS 71.5% | SNB-19 CNS 82.2% | U251 CNS 90.9% | PC-3 prostate 78% | SK-MEL-5 melanoma 95.6% | LOX IMVI melanoma 92.8% | SK-MEL-28 melanoma 113% | SK-MEL-2 melanoma 88.5%

FC(F)(F)c1cccc(Nc2nc(-c3ccccc3)nc3ncccc23)c1
inactive: MDA-MB-231 breast 44% | SF-268 CNS 13.3% | HT29 colon 15% | SNB-75 CNS 91.4% | SNB-19 CNS 100% | U251 CNS 58.3% | SK-MEL-2 melanoma 104%
active: K-562 leukemia -47.1% | MALME-3M melanoma -83.1% | RXF 393 renal -13.6% | SF-539 CNS 3.25% | UACC-257 melanoma -52.7% | PC-3 prostate 6.17% | SK-MEL-5 melanoma -91.4% | UACC-62 melanoma -50.6% | SK-MEL-28 melanoma -84.6%

CC(=O)O[C@@H]1/C=C/C(=O)N[C@@H](C)CCC/C=C/[C@@H]2CCC[C@H]21
inactive: K-562 leukemia 102% | MALME-3M melanoma 117% | MDA-MB-231 breast 122% | SF-268 CNS 104% | SF-295 CNS 98.6% | SF-539 CNS 94% | UACC-257 melanoma 101% | M14 melanoma 103% | HCT-15 colon 114% | SNB-75 CNS 95% | SNB-19 CNS 96.9% | U251 CNS 109% | PC-3 prostate 90.2% | SK-MEL-5 melanoma 101% | UACC-62 melanoma 92.1% | LOX IMVI melanoma 105% | SK-MEL-28 melanoma 129% | SK-MEL-2 melanoma 119%

OC(c1ccccc1)c1nnc(SCc2ccccc2)n1Cc1ccccc1 (stereo not drawn)
inactive: K-562 leukemia 84.4% | MALME-3M melanoma 77.3% | MDA-MB-231 breast 103% | SF-268 CNS 94.2% | SF-295 CNS 83.4% | SF-539 CNS 101% | UACC-257 melanoma 103% | M14 melanoma 88% | HCT-15 colon 88.9% | SNB-75 CNS 76.3% | SNB-19 CNS 79.7% | U251 CNS 87.5% | PC-3 prostate 87.6% | SK-MEL-5 melanoma 96.7% | UACC-62 melanoma 69.1% | LOX IMVI melanoma 98.7% | SK-MEL-28 melanoma 100% | SK-MEL-2 melanoma 84.3%
